“And” between values parts separate entries of the source, which are not always exact repeats. Equal entries are not always repeated. Structures can show the parent of a compound that is named as a salt.
Columns and labels:
Assay in all cases: cell viability relative to vehicle control; higher = less cytotoxic
Details in all cases: 10 µM
K562 = tested on: K562
Outline: (§1)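 Screening covered the Selleck bioactive, kinase and epigenetic probe libraries, less identity-inconsistent compounds, on CRISPR-edited mutant clones and isogenic wild-type clones of four leukaemia lines. Cells, at 2000 per well in 50 µL medium, received a single 10 µM acoustically dispensed dose. After 48 h the supernatant was removed and CellTiter-Glo luminescence was read. Viability was analysed in Genedata Screener as percent of the on-plate vehicle control.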

MARIMO = tested on: MARIMO
Outline: as §1

MOLM14 = tested on: MOLM14
Outline: as §1

OCI-AML2 = tested on: OCI-AML2
Outline: as §1

Compound	cell viability (K562; SRSF2 genotype: SRSF2 P95H/wt)	cell viability (K562; SRSF2 genotype: SRSF2 wt/wt) [%]	cell viability (MARIMO; SRSF2 genotype: SRSF2 P95H/wt) [%]	cell viability (MARIMO; SRSF2 genotype: SRSF2 wt/wt) [%]	cell viability (MOLM14; SRSF2 genotype: SRSF2 P95H/wt) [%]	cell viability (MOLM14; SRSF2 genotype: SRSF2 wt/wt) [%]	cell viability (OCI-AML2; SRSF2 genotype: P95H/wt) [%]	cell viability (OCI-AML2; SRSF2 genotype: wt/wt) [%]
C[n+]1ccccc1C=NO [Pralidoxime Iodide]	106% and 98.4%	111	101	105	99.2	106	105	118
O=c1c(O)c(-c2ccc(O)cc2)oc2cc(O)cc(O)c12 [Kaempferol]	96.1% and 106%	108	98.1	117	57.4	68	81.7	67.5
Cc1cn(CCN2CCN(c3ccccc3-c3cc(C#N)cc(C(=O)NCCCN4CCCC4)c3)CC2)c2ccccc12	0.16% and 0.18%	0.16	0.17	0.22	0.12	0.12	0.03	0.1
C=C1/C(=C\C=C2/CCC[C@]3(C)[C@@H]([C@H](C)CCCC(C)(C)O)CC[C@@H]23)C[C@@H](O)C[C@@H]1O [Calcitriol (Rocaltrol)]	81.2% and 89.8%	88.2	66.9	66.5	65.4	62.6	64.9	76.3
Cc1[nH]c(=O)c(C#N)cc1-c1ccncc1 [Milrinone (Primacor)]	102% and 97.3%	94.1	96.1	93.1	98.8	99.1	101	96
O=c1c2cc(O[C@@H]3O[C@H](CO)[C@@H](O)[C@H](O)[C@H]3O)c(O)cc2oc2cc(O)c([C@@H]3O[C@H](CO)[C@@H](O)[C@H](O)[C@H]3O)c(O)c12 [Neomangiferin]	95.1% and 100%	97	93.8	91.2	99.4	100	101	97.7
CO/N=C(\C(=O)N[C@@H]1C(=O)N2C(C(=O)O)=C(CSc3nnnn3C)CS[C@H]12)c1csc(N)n1 [Cefmenoxime hydrochloride]	96.7% and 90.3%	100	98.4	97.1	99.7	98.8	97.2	101
Cc1cc(C)cc(C(=O)NOCCCCCC(=O)NO)c1	1.41% and 17.1%	4.57	7.1	10.6	0.7	0.46	2.75	5.29
CC(=O)c1ccc(NN=C(C(N)=O)C2=NC(C)(C)Cc3ccccc32)cc1	79.9% and 87.9%	86.9	56.1	58.1	15	14.7	30.5	40.5
CC(C)C[C@H](NP(=O)(O)O[C@@H]1O[C@@H](C)[C@H](O)[C@@H](O)[C@H]1O)C(=O)N[C@@H](Cc1c[nH]c2ccccc12)C(=O)O [Phosphoramidon Disodium Salt]	104% and 101%	92.3	101	106	95.5	104	98.6	96.9
CC(=O)N[C@@H](CC(C)C)C(=O)N[C@@H](CC(C)C)C(=O)N[C@H](C=O)CCCNC(=N)N [Leupeptin Hemisulfate]	94.1% and 83.4%	86.2	90.8	97.3	85.8	90.1	97.4	97.7
CCC(=O)O[C@H]1[C@H](O[C@@H]2[C@@H](C)[C@H](O[C@H]3C[C@@](C)(OC)[C@@H](O)[C@H](C)O3)[C@@H](C)C(=O)O[C@H](CC)[C@@](C)(O)[C@H](O)[C@@H](C)C(=O)[C@H](C)C[C@@]2(C)O)O[C@H](C)C[C@@H]1N(C)C [Erythromycin estolate]	92.3% and 89.5%	90.4	92.3	105	96.4	95.8	77.5	76.8
CNc1ccc([N+](=O)[O-])c(Nc2ccc3[nH]ncc3c2)n1	59.1% and 76.9%	58.6	50.4	60	18.1	9.24	18.9	26.6
C[C@H]1[C@H](C)CC[C@]2(C(=O)O[C@@H]3O[C@H](CO[C@@H]4O[C@H](CO)[C@@H](O[C@@H]5O[C@@H](C)[C@H](O)[C@@H](O)[C@H]5O)[C@H](O)[C@H]4O)[C@@H](O)[C@H](O)[C@H]3O)CC[C@]3(C)C(=CC[C@@H]4[C@@]5(C)C[C@@H](O)[C@H](O)[C@@](C)(CO)[C@@H]5[C@H](O)C[C@]43C)[C@H]12 [Madecassoside]	106% and 105%	103	99.8	111	97.8	106	99.9	110
CO[C@@H]1[C@@H](OC(N)=O)[C@@H](O)[C@H](Oc2ccc3c(O)c(NC(=O)c4ccc(O)c(CC=C(C)C)c4)c(=O)oc3c2C)OC1(C)C [Novobiocin sodium (Albamycin)]	103% and 87.6%	82.6	91.6	92.9	93.6	89.7	91.4	94.4
NC(=O)N/N=C/c1ccc([N+](=O)[O-])o1 [Nitrofurazone (Nitrofural)]	98.5% and 94.8%	96.7	104	100	96.8	99.5	102	103
C[C@]12CC[C@@H]3c4ccc(O)cc4CC[C@H]3[C@@H]1CC[C@@H]2OC(=O)CCC1CCCC1 [Estradiol Cypionate]	91.5% and 90.9%	91.3	86.9	81.6	75	84.1	55.4	53.1
CC1(C)O[C@@H]2C[C@H]3[C@@H]4CCC5=CC(=O)C=C[C@]5(C)[C@H]4[C@@H](O)C[C@]3(C)[C@]2(C(=O)CO)O1 [Desonide]	97.9% and 104%	102	102	110	106	100	104	121

Compound	cell viability (K562; SRSF2 genotype: SRSF2 P95H/wt)	cell viability (K562; SRSF2 genotype: SRSF2 wt/wt) [%]	cell viability (MARIMO; SRSF2 genotype: SRSF2 P95H/wt) [%]	cell viability (MARIMO; SRSF2 genotype: SRSF2 wt/wt) [%]	cell viability (MOLM14; SRSF2 genotype: SRSF2 P95H/wt) [%]	cell viability (MOLM14; SRSF2 genotype: SRSF2 wt/wt) [%]	cell viability (OCI-AML2; SRSF2 genotype: P95H/wt) [%]	cell viability (OCI-AML2; SRSF2 genotype: wt/wt) [%]
Nc1nc2c(ncn2COC(CO)CO)c(=O)[nH]1 [Ganciclovir]	105% and 99.9%	106	100	108	112	104	91.1	104
CC(=CCNc1ncnc2nc[nH]c12)CO [Trans-Zeatin]	100% and 95.4%	104	99	108	98.3	103	104	97.4
C[C@@H](O)[C@H]1C(=O)N2C(C(=O)O)=C(S[C@@H]3CN[C@H](CNS(N)(=O)=O)C3)[C@H](C)[C@H]12 [Doripenem]	98.4% and 92.9%	97.5	93.2	102	99.7	98.3	89.2	99
CCOc1cc(CC(=O)N[C@@H](CC(C)C)c2ccccc2N2CCCCC2)ccc1C(=O)O [Repaglinide]	105% and 100%	97.6	103	101	102	101	108	116
C[C@]12CCC(=O)C=C1[C@@H]1C[C@@H]1[C@H]1[C@@H]3[C@@H]4C[C@@H]4[C@@]4(CCC(=O)O4)[C@@]3(C)CC[C@@H]12 [Drospirenone]	83.3% and 90.5%	83.3	82	91.8	83.8	89.2	101	92.7
Cc1noc(C)c1-c1ccc(-c2cc(C(N)=O)c(NC(N)=O)s2)c(O[C@H]2CCNC2)c1	101%	93.8	94.9	103	89.5	99.7	101	105
CN(C)CCC=C1c2ccccc2C(C)(C)c2ccccc21 [Melitracen hydrochloride]	68.2% and 69.9%	82.3	62.9	69.7	63.8	77.6	61.3	65.3
COC(=O)C1=C(C)NC(C)=C(C(=O)OCCN2CCN(C(c3ccccc3)c3ccccc3)CC2)C1c1cccc([N+](=O)[O-])c1 (stereo not drawn) [Manidipine (Manyper)]	75.7% and 63.9%	53.3	60.2	58.5	73.9	64.2	29.8	41
C[C@@H]1CC[C@@]2(OC1)O[C@H]1C[C@H]3[C@@H]4CC=C5C[C@@H](O[C@@H]6O[C@H](CO)[C@@H](O[C@@H]7O[C@@H](CO)[C@H](O)[C@H]7O)[C@H](O)[C@H]6O[C@@H]6O[C@@H](C)[C@H](O)[C@@H](O)[C@H]6O)CC[C@]5(C)[C@H]4CC[C@]3(C)[C@H]1[C@@H]2C [Polyphyllin I]	0.33%	0.31	0.37	0.67	0.32	0.29	0.21	0.36
CC#CC(=O)Nc1ccc2ncnc(Nc3cccc(Br)c3)c2c1	7.91% and 17.6%	20.9	34.7	35.5	0.84	1.92	1.61	6.95
O=C(Nc1cc(C(F)(F)F)cc(C(F)(F)F)c1)c1cc(Cl)ccc1O	5.29% and 8.22%	5.97	19	18.3	10.3	8.64	2.4	8.72
O=c1ccc2ccc(O)c(O)c2o1 [Daphnetin]	79.5% and 82.3%	83.5	75.2	89	84.4	93.2	81.4	86.2
CC(C)(C)c1[nH]cnc1/C=c1\[nH]c(=O)/c(=C/c2ccccc2)[nH]c1=O [NPI-2358 (Plinabulin)]	10.3% and 31%	31.4	7.45	11	1.68	1.52	2.13	5.45
Cn1ncc(Cl)c1-c1cc(C(=O)N[C@H](CN)Cc2cccc(F)c2)sc1Cl	49.3% and 45.9%	51	67.5	63.7	34.9	37.3	33.6	48.6
O=C(Nc1cc2cc[nH]c2cn1)c1ccccc1	45.9% and 44.5%	43	43.3	45.8	49.3	51.1	38.6	39.3
CC1(C)C=Cc2c(ccc3c2OC[C@@H](c2ccc(O)cc2O)C3)O1 [Glabridin]	77.9% and 80.4%	76.9	87.5	92.5	87.2	94.4	93.6	89.4
COc1ccc(-n2c(SCCCN3C(=O)c4cccc5cccc(c45)C3=O)nnc2-c2ccncc2)cc1	100% and 88.5%	88.4	101	103	102	101	95.5	100
NC(=O)[C@@H]1CC[C@@H]2CN1C(=O)N2OS(=O)(=O)O [Avibactam sodium]	102% and 116%	112	110	106	108	111	102	101

— the supplement of paper PMC10981050
